{
  "source": "PubChem BioAssay (Tox21)",
  "note": "Inconclusive results are not listed. A call without a number means that no potency is given here. Calls of active or inactive are those of the source. The call rests on the fitted dose curve; in most records, active means well fitted cell-killing curve with a large enough effect in the repeat runs; inconclusive means weak or mixed curves, or effect the other way; inactive means no such curve, though single readings can be large or run the other way. Potency means the concentration at half of the fitted maximal effect.",
  "data": [
    {"assay": "qHTS assay to identify small molecule antagonists of the retinoid-related orphan receptor gamma (ROR-gamma) signaling pathway - cell viability counter screen (AID 1159520); further: nearly all actives have a fitted effect of over 50% in size", "details": "Tet-on RORgamma CHO cells viability, ATP luminescence, 16 h; series mostly up to 92.4 µM", "procedure,_shortened": "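Cytotoxicity was read from cellular ATP (CellTiter-Glo luminescence) after 16 hr at 37 C with 1 uM doxycycline induction. The inducer was added 2 hr after compound transfer to Tet-on ROR gamma CHO cells.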", "values": [
      {"smiles": "COc1ccc(/C=C/S(=O)(=O)NC(=O)c2ccc(C)cc2Cl)cc1", "Potency": "inactive"},
      {"smiles": "O=C(Cl)c1cc(Cl)cc(Cl)c1", "Potency": "inactive"},
      {"smiles": "O=C(NC1CCN(CCc2c[nH]c3ccccc23)CC1)c1ccccc1", "Potency": "inactive"},
      {"smiles": "Cc1ccccc1CCO", "Potency": "inactive"},
      {"smiles": "Cc1c(N=C=O)cccc1N=C=O", "Potency": "inactive"},
      {"smiles": "CC(C)Cc1nccs1", "Potency": "inactive"},
      {"smiles": "CC/C=C\\CCO", "Potency": "inactive"},
      {"smiles": "S=c1[nH][nH]c(=S)s1", "Potency": "inactive"},
      {"smiles": "CC(=O)CC/C=C(\\C)CC/C=C(\\C)CC/C=C(\\C)CCC=C(C)C", "Potency": "inactive"},
      {"smiles": "CC/C=C/CCO", "Potency": "inactive"},
      {"smiles": "CCCCCCC/C=C/C=O", "Potency": "inactive"},
      {"smiles": "CC(C)C[C@H](NC(=O)[C@H](Cc1ccccc1)NC(=O)c1cnccn1)B(O)O", "Potency": "66.8 nM (active)"},
      {"smiles": "O=C(N[C@@H](Cc1ccccc1)[C@@H](O)C(=O)N1C[C@@H](O)[C@@H](O)C1)c1cc2cc(Cl)ccc2[nH]1", "Potency": "inactive"},
      {"smiles": "C=CC(=O)OCCCCCCCCCC", "Potency": "inactive"},
      {"smiles": "CCOc1cc(OCC)c(C(C)=O)cc1OCC", "Potency": "inactive"},
      {"smiles": "COc1ccc(/C=C/c2cc(OC)cc(=O)o2)cc1", "Potency": "inactive"},
      {"smiles": "O=C(O)c1ccccc1[N+](=O)[O-]", "Potency": "inactive"},
      {"smiles": "CCCCCCCCNC", "Potency": "inactive"},
      {"smiles": "C[Si](C)(C)O[Si](C)(C)O[Si](C)(C)C", "Potency": "inactive"},
      {"smiles": "CC(C)CCCCCCCOC(=O)c1ccc(C(=O)OCCCCCCCC(C)C)c(C(=O)OCCCCCCCC(C)C)c1", "Potency": "inactive"},
      {"smiles": "Nc1ccc(-c2ccc(F)cc2)cc1", "Potency": "inactive"},
      {"smiles": "Nc1ccc(C(=O)Oc2ccccc2)c(O)c1", "Potency": "inactive"},
      {"smiles": "O=C(O)c1cc(C(=O)O)cc([N+](=O)[O-])c1", "Potency": "inactive"},
      {"smiles": "CC(C)C/C=C(\\C=O)c1ccccc1", "Potency": "inactive"}
    ]}
  ]
}
